Bioassay records (PubChem BioAssay)
Hits are enriched below; roughly 4.6% of the tested compounds scored in any of these assays.
MARV entry inh: Marburg virus entry inhibition; Marburg virus pseudotyped entry inhibition, cell reporter; AID 540276; Potency, µM (titrated, usually from 37.8 µM), most hits filed as inhibitors; hit rate 1.8% among 300,000; calls by dose curve; tested in HEK293 cells
Vaccinia Venus: inhibitors of vaccinia virus (Venus reporter). Vaccinia virus Venus reporter expression, fluorescence. Potency, µM (top dose mostly 36.5 µM), hits mostly inhibitors. hit rate 0.46% among 330,000. AID 720580; calls by dose curve; tested in A549 cells; note: nearly all actives have a fitted effect of over 30% in size
Lassa entry inh: inhibitors of Lassa virus binding or cell entry. Lassa virus pseudotype entry inhibition, cell reporter. Potency, µM (highest dose often 37.9 µM), actives largely listed as inhibitors. hit rate 1.2% among 300,000; calls by dose curve; tested in HEK293 cells; note: nearly all actives have a fitted effect of over 50% in size
HCV inhibitor: inhibitors of hepatitis C virus infection; Potency, µM (highest dose often 41.8 µM), usual class: inhibitors; hit rate 3.4% among 340,000; Huh7.5.1 HCVcc-Cre infection, luciferase reporter, 44 h; active = well fitted inhibition curve with a large enough effect; inconclusive = small, poorly fitted or top-dose-only effect, or another doubt; inactive = no such curve, though single readings can be large or run the other way
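Whole-lifecycle infectious HCVcc-Cre system; cells 1,000/well, compound then virus (~0.5 moi) added 4 h after plating, 44 h culture. Luciferase read 15 sec following 15 min substrate incubation, room temp.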
Vaccinia mCherry: inhibitors of vaccinia virus infection (mCherry reporter signal); AID 720579; Vaccinia virus mCherry reporter infection, fluorescence; hit rate 0.63% among 310,000; Potency, µM (series often up to 36.5 µM), most hits filed as inhibitors; calls by dose curve; tested in A549 cells; note: nearly all actives have a fitted effect of over 35% in size
A number is an active result; ! = repeats disagree.

CCOC(=O)NC(=O)C(/C=N/c1sccc1C(=O)OC)=C(\C)O was read as MARV entry inh inconclusive, Vaccinia Venus inactive, Lassa entry inh inconclusive, HCV inhibitor 0.56µM and Vaccinia mCherry inactive.
For O=C(CN1CCN(C(=O)c2ccc(-c3nc4ccccc4s3)o2)CC1)Nc1ccccc1Cl the results were MARV entry inh inconclusive, Vaccinia Venus inactive, Lassa entry inh inconclusive, HCV inhibitor 11µM and Vaccinia mCherry inactive.
`N#C/C(=C\c1ccc(Oc2ccc(C(F)(F)F)cc2[N+](=O)[O-])cc1)c1nc2ccccc2[nH]1` gave MARV entry inh inconclusive, Vaccinia Venus inactive, Lassa entry inh inconclusive and HCV inhibitor inactive.
Screening COc1ccc(-c2cc(-c3nc4ccccn4c3NCc3ccccc3)ccc2OC)cc1 returned Vaccinia Venus 11µM, HCV inhibitor inconclusive and Vaccinia mCherry inconclusive.
`CC(=NNC(=S)Nc1cccc(C)c1)c1ccccn1` gave MARV entry inh inconclusive, Vaccinia Venus inconclusive, Lassa entry inh inconclusive, HCV inhibitor 10µM and Vaccinia mCherry 2µM.
Screening C=CCC(CC=C)(CNC(=O)C(=O)Nc1ccc(C(=O)OCC)cc1)c1ccccc1 returned MARV entry inh inactive, Vaccinia Venus inactive, Lassa entry inh inconclusive and Vaccinia mCherry inactive.
For Cc1nc(N/N=C/c2cccc(F)c2)cc(N2CCOCC2)n1 the results were MARV entry inh 7.9µM, Vaccinia Venus inactive, Lassa entry inh inactive, HCV inhibitor inconclusive and Vaccinia mCherry inconclusive.
Screening COc1ccc(NC(=S)Nc2ccccn2)c(OC)c1 returned MARV entry inh inactive, Vaccinia Venus inactive, Lassa entry inh inconclusive, HCV inhibitor 11µM and Vaccinia mCherry inactive.
CCOC(=O)CCN1C(=O)[C@H]2[C@H]3[C@H](O)[C@H](O)C/C(=N\NC(=O)OCc4ccc(OC)cc4)[C@@H]3CC[C@H]2C1=O was read as MARV entry inh inactive.
For COc1ccc(CN(C2CCCC2)S(=O)(=O)c2ccccc2Br)cc1 the results were MARV entry inh 12.5µM.
Screening CCn1cc(C(=O)N2CCN(c3ccc(OC)cc3)CC2)c(=O)c2cc(S(=O)(=O)N(C)C3CCCCC3)ccc21 returned MARV entry inh inactive, Vaccinia Venus inactive, Lassa entry inh inactive and Vaccinia mCherry inactive.
Screening Cc1cccc(NC(=O)CN2CCN(C(=O)c3ccc(-c4nc5ccccc5s4)o3)CC2)c1C returned MARV entry inh inconclusive, Vaccinia Venus inactive, Lassa entry inh inconclusive, HCV inhibitor inconclusive and Vaccinia mCherry inactive.
For O=C(COc1ccc2c(c1)CCC2)Nc1ccccn1 the results were MARV entry inh inconclusive, Vaccinia Venus inactive, Lassa entry inh 11µM, HCV inhibitor inactive and Vaccinia mCherry inactive.
Screening Cc1cccc2sc(NC(=O)C3CCN(C(=O)c4ccco4)CC3)nc12 returned MARV entry inh inconclusive, Vaccinia Venus inactive, Lassa entry inh 7.9µM, HCV inhibitor 11µM and Vaccinia mCherry inactive.
For Cc1cc(C)c2c(/C=C/c3ccc(N(C)C)cc3)ccnc2c1 the results were Vaccinia Venus inactive and Vaccinia mCherry inactive.
`CCN(CC)c1ccc(C(=O)N2CCc3c([nH]c4ccccc34)C2c2ccc(F)cc2)cc1` (configuration not stated) gave Vaccinia Venus inactive, Lassa entry inh inconclusive and Vaccinia mCherry inactive.
COc1ccc(CNC(=O)c2cccc(S(=O)(=O)N3CCN(c4ccc(F)cc4)CC3)c2)cc1 was read as MARV entry inh inconclusive, Vaccinia Venus inactive, Lassa entry inh inconclusive, HCV inhibitor 7.1µM and Vaccinia mCherry inactive.
Screening Cc1ccc(C(=O)NCc2ccc(F)cc2)cc1NC(=O)c1nsc2ccccc12 returned Vaccinia Venus inactive, Lassa entry inh inconclusive and Vaccinia mCherry inactive.
Screening c1ccc(-c2cc3c(N4CCCC4)ncnc3s2)cc1 returned MARV entry inh inactive, Vaccinia Venus inactive, Lassa entry inh inactive, HCV inhibitor 10µM and Vaccinia mCherry inactive.
Screening COc1ccccc1NC(=O)CSc1nc2sc(C)c(C)c2c(=O)n1C returned MARV entry inh inactive, Vaccinia Venus inactive, Lassa entry inh inactive, HCV inhibitor 10µM and Vaccinia mCherry inactive.
Screening COc1cc(NC(=O)CC(C)S(=O)(=O)c2ccc3c(c2)CCN3C(C)=O)cc(OC)c1OC (configuration not stated) returned Vaccinia Venus inactive, Lassa entry inh inactive and Vaccinia mCherry inactive.
CC(=O)c1c(C)[nH]c(C(=O)OCC(=O)Nc2cccc(S(=O)(=O)N(C)C)c2)c1C was read as MARV entry inh inactive, Vaccinia Venus inactive, Lassa entry inh inactive, HCV inhibitor 6.3µM and Vaccinia mCherry inactive.
Screening Cc1c(C(=O)N(C)C2CCOC2)cnn1-c1ncc2c(n1)-c1ccccc1CCC2 (configuration not stated) returned Vaccinia Venus inactive and Vaccinia mCherry inactive.
COc1ccc(/C=N/NC(=O)CCn2cnc(-c3ccccc3)c2-c2ccccc2)cc1 was read as MARV entry inh 18µM, Lassa entry inh 2.3µM and HCV inhibitor inactive.
`COc1cccc(-c2cn3c(n2)sc2cc(C(=O)NC4CCCCCC4)ccc23)c1` gave Vaccinia Venus inconclusive, Lassa entry inh inactive and Vaccinia mCherry inactive.
c1ccc2oc(C3=NNC(=NC4CC4)SC3)cc2c1 was read as MARV entry inh 1.83µM, Lassa entry inh 7.3µM and HCV inhibitor inactive.
CCCN(CC(=O)Nc1ccccc1C)C(=O)COc1c(C)cccc1C was read as HCV inhibitor inactive.
CCn1c(C)cc(/C=C2\NC(=O)N(Cc3ccc(Cl)cc3)C2=O)c1C was read as MARV entry inh inconclusive, Lassa entry inh inactive and HCV inhibitor 13µM.
`CCOC(=O)CN1C(=O)NC(c2cccc(F)c2)C(C(=O)OC)=C1C` (configuration not stated) gave MARV entry inh inactive.
`CC(C)(C)c1ccc(C(=O)N2CCN(CCNC(=O)C(=O)NCc3ccc(Cl)cc3)CC2)cc1` gave MARV entry inh inconclusive, Vaccinia Venus inconclusive, Lassa entry inh inconclusive, HCV inhibitor 11µM and Vaccinia mCherry inactive.
For COc1ccccc1NC(=S)NN=C(C)c1ccccn1 the results were MARV entry inh inconclusive, Vaccinia Venus inconclusive, Lassa entry inh 0.28µM, HCV inhibitor inconclusive and Vaccinia mCherry inconclusive.
`O=C(NCc1cccs1)C1CCN(c2ccc(S(=O)(=O)N3CCOCC3)cc2Cl)CC1` gave MARV entry inh 1.1µM!, Vaccinia Venus inactive, Lassa entry inh inconclusive, HCV inhibitor inactive and Vaccinia mCherry inactive.
Screening Cc1cc2c(c(-c3ccc(Cl)cc3)c1)OC(CNC(=O)CCC(=O)N(C)C)C2 (configuration not stated) returned Vaccinia Venus inactive and Vaccinia mCherry inactive.
For CN(Cc1ccc(OC(F)F)cc1)C(=O)C1CCN(S(=O)(=O)c2ccc3c(c2)OCCO3)CC1 the results were HCV inhibitor 6.3µM.
`CC(=O)[C@]1(O)Cc2c(O)c3c(c(O)c2[C@@H](O[C@H]2C[C@H](N)[C@H](O)[C@H](C)O2)C1)C(=O)c1c(O)cccc1C3=O` gave MARV entry inh 0.056µM and Lassa entry inh 0.158µM.
